According to PubChem BioAssay (Tox21):
Where “and” joins values, the source holds several entries; their conditions need not be identical. Identical values can stand only once. Records with an inconclusive call do not appear. Calls of active or inactive are those of the source. Unless noted, calls follow the shape of the dose curve; as a rule, active = well fitted curve in the direction sought with a large enough effect in the repeat runs; inconclusive = weak or mixed curves; inactive = no such curve, though single readings can be large; an effect the other way counts as inactive or inconclusive.

Assays:
[1] = qHTS assay to identify small molecule antagonists of the androgen receptor (AR) signaling pathway using the MDA cell line in the presence of 0.5 nM R1881 - cell viability counter screen (AID 1259242); also: nearly all actives have a fitted effect of over 45% in size
Outline: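 Viability of MDA-kb2 cells was multiplexed with the luciferase AR readout; after 16 hr with compounds and R1881 at 0.5 nM final, CellTiter-Fluor fluorescence was recorded.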

[2] = target: Androgen receptor (Homo sapiens) (UniProt P10275); assay: qHTS assay to identify small molecule antagonists of the androgen receptor (AR) signaling pathway using the MDA cell line in the presence of 0.5 nM R1881 (AID 1259243); also: nearly all actives have a fitted effect of over 50% in size; also: potency is read from the fitted curve at half-maximal effect
Outline: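 Reporter cells cultured without CO2 receive test chemicals, then 0.5 nM R1881 final; after 16 hr at 37C, ONE-Glo is added and light output recorded.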

[3] = target: Estrogen receptor (Homo sapiens) (UniProt P03372); assay: qHTS assay to identify small molecule antagonists of the estrogen receptor alpha (ER-alpha) signaling pathway using the BG1 cell line in the presence of 0.1 nM 17-beta-estradiol (AID 1259244); also: nearly all actives have a fitted effect of over 50% in size
Outline: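 Estradiol at 0.1 nM (final) stimulates the endogenous ER-alpha of VM7Luc4E2 cells carrying an ERE-driven luciferase; compounds are co-incubated 22 h at 37C and luciferase output quantified by luminescence.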

[4] = qHTS assay to identify small molecule phospholipidosis (PLD) inducers (AID 1259344; active = well fitted curve in the direction sought with a large enough effect; an effect the other way counts as inactive or inconclusive)
Outline: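 Phospholipidosis is scored by imaging LipidTOX-stained pits in HepG2 cells exposed to compound for 24 h at 37 C; pit counts and integrated intensities per well and per cell serve as outputs.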

[5] = qHTS assay to identify small molecule HDAC inhibitors (AID 1259364);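 also: wild-type HCT-116 cells with endogenous class I/II HDAC activity; top concentration of the series differs between compounds; nearly all actives have a fitted effect of over 45% in size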
Outline: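 Read-out: luminescence of HDAC-Glo I/II reagent, 30 min RT, reflecting class I/II deacetylase activity in whole HCT-116 cells pre-exposed 2 h to DMSO-dissolved compounds.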

[6] = qHTS assay to identify small molecule HDAC inhibitors - cell viability counter screen (AID 1259365); also: series mostly up to about 92 µM; nearly all actives have a fitted effect of over 50% in size
Outline: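 After overnight seeding at 1,500 cells per well, wild-type HCT-116 cultures took up compounds in DMSO for 2hr at 37 C. Viable cell content came from luminescence with CellTiter-Glo.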

[7] = qHTS assay to identify small molecule agonists of the sonic hedgehog signaling (Shh) pathway - cell viability counter screen (AID 1259366); also: nearly all actives have a fitted effect of over 50% in size
Outline: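 Same-well cytotoxicity read. Gli1-Luc reporter 3T3 cells; compounds 24hr, 37C/5% CO2; CellTiter-Fluor fluorescence.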

[8] = qHTS assay to identify small molecule antagonists of the sonic hedgehog signaling (Shh) pathway - cell viability counter screen (AID 1259367); also: nearly all actives have a fitted effect of over 55% in size
Outline: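 Cells: 3T3 Gli1-Luc, 2,000/well, 4 hr pre-incubation. Compounds in DMSO, then conditioned medium. Incubation 24 hr, 37C, 5% CO2. CellTiter-Fluor at 23 hr, 1 hr, fluorescence.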

[9] = qHTS assay to identify small molecule agonists of the sonic hedgehog signaling (Shh) pathway (AID 1259368; calls by dose curve;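 also: NIH/3T3-derived 3T3Gli1-Luc cells carrying a stable Gli1-driven firefly luciferase reporter; series mostly up to about 92 µM; nearly all actives have a fitted effect of over 15% in size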)
Outline: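 A Gli1 transcriptional response element controlled firefly luciferase in 3T3Gli1-Luc cells. Compounds and a positive control were added 4 hr after plating, and cells were incubated a further 24 hr at 37 C before luminescence detection.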

[10] = qHTS assay to identify small molecule antagonists of the sonic hedgehog signaling (Shh) pathway (AID 1259369; calls by dose curve; also: nearly all actives have a fitted effect of over 45% in size)
Outline: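 For antagonist detection, the reporter line received test compounds together with conditioned medium, incubated 24hr at 37 C, 5% CO2, then luminescence was recorded following 30min room-temperature luciferase reagent incubation.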

[11] = target: Estrogen receptor beta (Homo sapiens) (UniProt Q92731); assay: qHTS assay to identify small molecule agonists of the estrogen receptor beta (ER-beta) signaling pathway (AID 1259377; active = well fitted activation curve with a large enough effect in the signal ratio in the repeat runs, not every such curve was filed as active; the % refers to the signal ratio)
Outline: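 Read-out: beta-lactamase FRET fluorescence. Cell line: ER-beta-UAS-bla HEK293T in 2% charcoal-stripped FBS. Exposure: 16 hr at 37C. Substrate step: 2 h at room temperature.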

[12] = target: Estrogen receptor beta (Homo sapiens) (UniProt Q92731); assay: qHTS assay to identify small molecule antagonists of the estrogen receptor beta (ER-beta) signaling pathway (AID 1259378; active = well fitted inhibition curve with a large enough effect in the signal ratio in the repeat runs, not every such curve was filed as active; the % refers to the signal ratio)
Outline: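 Antagonist mode: compounds added to beta-lactamase reporter HEK293T ER-beta-UAS cells stimulated with E2 (1nM final), 16 hr at 37C. LiveBLAzer B/G FRET substrate, 2 hours room temperature, fluorescence read-out.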

[13] = qHTS assay to identify small molecule agonists of the androgen receptor (AR) signaling pathway in the presence of an antagonist - cell viability counter screen (AID 1259379);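 also: MDA-kb2 human breast cancer cells carrying an MMTV luciferase reporter; series mostly up to about 92 µM; nearly all actives have a fitted effect of over 25% in size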
Outline: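 Seed MDA-kb2 at 3,000 cells/well; incubate 5 hr, 37C, 0% CO2. Add nilutamide to 3.0uM final, then pin compounds at 15 concentrations. Incubate 16 hr. Add CellTiter-Fluor at 15 hr, read fluorescence after 1 hr.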

[14] = qHTS assay to identify small molecule agonists of the estrogen receptor beta (ER-beta) signaling pathway - cell viability counter screen (AID 1259380); also: nearly all actives have a fitted effect of over 30% in size; also: potency is read from the fitted curve at half-maximal effect
Outline: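 CellTiter-Glo read, 30 min RT, same wells as bla assay; cells ER-beta-UAS-bla HEK293T; 16 hr compound, 37C; medium 2% charcoal-stripped FBS.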

[15] = target: Androgen receptor (Homo sapiens) (UniProt P10275); assay: qHTS assay to identify small molecule agonists of the androgen receptor (AR) signaling pathway in the presence of an antagonist (AID 1259381; calls by dose curve; also: nearly all actives have a fitted effect of over 15% in size; also: potency is read from the fitted curve at half-maximal effect)
Outline: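 Test compounds at 15 concentrations were incubated for 16hr with MDA-kb2 reporter cells in presence of 3.0uM nilutamide (final). Signal: ONE-Glo luciferase luminescence.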

[16] = qHTS assay to identify small molecule agonists or antagonists of the thyroid stimulating hormone receptor (TSHR) signaling pathway - wild type cell line counter screen (AID 1259384; calls by dose curve)
Outline: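 Counter screen in untransfected Hek293: compounds (15-point titration, triplicate) plus phosphodiesterase inhibitor Ro20-1724 added after 18 h plating; 30 min RT. Intracellular cAMP via competitive d2/cryptate immunoassay, 1 h incubation.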

[17] = qHTS assay to identify small molecule agonists of the estrogen receptor alpha (ER-alpha) signaling pathway in the presence of an antagonist - cell viability counter screen (AID 1259386);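 also: series mostly up to about 92 µM; cells exposed to compounds for 22 h at 37 °C before the viability read; nearly all actives have a fitted effect of over 30% in size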
Outline: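 Viability counter screen using VM7Luc4E2 (full-length ER-alpha, four ERE-luciferase). The cells were treated with compounds alongside ICI-182,780 10.0nM for 22hr, and live-cell protease fluorescence was quantified with CellTiter-Fluor.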

[18] = target: Estrogen receptor (Homo sapiens) (UniProt P03372); assay: qHTS assay to identify small molecule agonists of the estrogen receptor alpha (ER-alpha) signaling pathway in the presence of an antagonist (AID 1259383; calls by dose curve; also: top concentration of the series differs between compounds; nearly all actives have a fitted effect of over 15% in size)
Outline: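 Stably transfected VM7Luc4E2 reporter cells, kept 5 days in charcoal-stripped serum, received ICI-182,780 at 10.0nM final before compound addition. Following 22hr incubation at 37C and 5% CO2, luciferase signal was read by luminescence.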

[19] = target: Thyrotropin receptor (Homo sapiens) (UniProt P16473); assay: qHTS assay to identify small molecule antagonists of the thyroid stimulating hormone receptor (TSHR) signaling pathway (AID 1259385; calls by dose curve; also: nearly all actives have a fitted effect of over 20% in size)
Outline: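 Antagonist mode: compound-treated TSHR-expressing HEK293 cells were stimulated with 1.5 ng/mL TSH (final) in presence of Ro20-1724 for 30 min at RT. HTRF cAMP detection after 1 h; each compound tested at 15 concentrations, triplicate.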

[20] = qHTS assay to identify small molecule antagonists of the estrogen receptor beta (ER-beta) signaling pathway - cell viability counter screen (AID 1259382);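 also: HEK293T cells carrying ER-beta-UAS-bla reporter stimulated with estradiol; series mostly up to about 92 µM; nearly all actives have a fitted effect of over 55% in size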
Outline: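 In this multiplexed counter screen, cells were seeded at 2,000 per well in medium with 2% charcoal-stripped FBS and incubated 6 hr before compound and 1nM final E2 were added. Sixteen hours later, ATP-based luminescence reported viability.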
% is scaled to controls: 0 for no effect and ±100 for the full control effect.

Chain of Androgen receptor (Homo sapiens) (P10275 whole entry, looked up): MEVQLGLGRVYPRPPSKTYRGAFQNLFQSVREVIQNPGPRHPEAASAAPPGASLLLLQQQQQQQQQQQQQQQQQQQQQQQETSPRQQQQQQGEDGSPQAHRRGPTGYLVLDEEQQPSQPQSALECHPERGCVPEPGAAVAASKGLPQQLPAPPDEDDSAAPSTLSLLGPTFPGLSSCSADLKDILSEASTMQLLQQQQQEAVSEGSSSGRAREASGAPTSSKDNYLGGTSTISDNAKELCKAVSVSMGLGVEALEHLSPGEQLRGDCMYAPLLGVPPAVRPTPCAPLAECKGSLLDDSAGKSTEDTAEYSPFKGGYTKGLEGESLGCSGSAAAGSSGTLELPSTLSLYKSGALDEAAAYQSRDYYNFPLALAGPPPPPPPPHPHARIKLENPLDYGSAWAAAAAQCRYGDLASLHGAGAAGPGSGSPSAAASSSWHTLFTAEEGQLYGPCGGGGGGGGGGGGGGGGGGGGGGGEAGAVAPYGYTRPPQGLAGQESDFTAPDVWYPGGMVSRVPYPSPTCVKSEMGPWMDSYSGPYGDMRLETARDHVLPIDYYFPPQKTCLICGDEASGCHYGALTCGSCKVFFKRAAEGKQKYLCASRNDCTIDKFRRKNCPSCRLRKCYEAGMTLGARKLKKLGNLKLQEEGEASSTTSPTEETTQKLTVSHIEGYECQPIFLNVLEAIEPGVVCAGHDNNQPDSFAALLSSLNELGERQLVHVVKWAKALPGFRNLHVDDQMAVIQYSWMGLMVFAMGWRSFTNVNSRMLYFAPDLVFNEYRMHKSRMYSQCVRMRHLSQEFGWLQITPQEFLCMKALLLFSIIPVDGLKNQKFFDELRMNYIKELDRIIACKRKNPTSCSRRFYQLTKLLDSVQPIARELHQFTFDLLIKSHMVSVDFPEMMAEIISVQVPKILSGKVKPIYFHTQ
Chain of Estrogen receptor beta (Homo sapiens) (Q92731 whole entry, looked up): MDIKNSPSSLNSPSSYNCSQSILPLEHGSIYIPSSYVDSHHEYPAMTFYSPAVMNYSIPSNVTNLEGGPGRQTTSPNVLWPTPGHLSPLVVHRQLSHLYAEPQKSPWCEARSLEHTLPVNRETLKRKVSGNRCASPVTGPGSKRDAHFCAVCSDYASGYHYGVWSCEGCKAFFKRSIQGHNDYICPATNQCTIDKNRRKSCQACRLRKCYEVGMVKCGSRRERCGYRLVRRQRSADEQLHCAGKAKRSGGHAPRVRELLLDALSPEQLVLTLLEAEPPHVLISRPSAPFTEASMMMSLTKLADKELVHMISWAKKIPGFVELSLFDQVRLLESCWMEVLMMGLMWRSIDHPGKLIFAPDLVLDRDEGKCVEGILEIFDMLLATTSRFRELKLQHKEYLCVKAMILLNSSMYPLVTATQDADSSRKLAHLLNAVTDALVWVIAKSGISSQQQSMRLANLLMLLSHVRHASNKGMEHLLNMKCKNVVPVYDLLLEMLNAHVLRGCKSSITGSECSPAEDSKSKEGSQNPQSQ
Chain of Estrogen receptor (Homo sapiens) (P03372 whole entry, looked up): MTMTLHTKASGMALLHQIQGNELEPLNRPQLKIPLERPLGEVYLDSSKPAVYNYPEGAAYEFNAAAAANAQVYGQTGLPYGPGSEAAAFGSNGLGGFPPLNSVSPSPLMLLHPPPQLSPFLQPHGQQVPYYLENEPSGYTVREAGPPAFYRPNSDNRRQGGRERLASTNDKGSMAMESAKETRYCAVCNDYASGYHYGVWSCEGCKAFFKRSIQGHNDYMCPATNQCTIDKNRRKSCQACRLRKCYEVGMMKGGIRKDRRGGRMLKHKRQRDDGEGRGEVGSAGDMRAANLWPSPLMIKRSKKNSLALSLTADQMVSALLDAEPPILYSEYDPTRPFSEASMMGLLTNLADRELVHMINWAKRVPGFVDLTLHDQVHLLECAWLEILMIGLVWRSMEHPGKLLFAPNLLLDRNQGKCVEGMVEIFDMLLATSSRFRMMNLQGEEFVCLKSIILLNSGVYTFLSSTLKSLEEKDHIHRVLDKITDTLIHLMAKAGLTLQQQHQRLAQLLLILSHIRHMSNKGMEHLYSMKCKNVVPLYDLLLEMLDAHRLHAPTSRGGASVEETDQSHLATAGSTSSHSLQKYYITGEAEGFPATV
Chain of Thyrotropin receptor (Homo sapiens) (P16473 whole entry, looked up): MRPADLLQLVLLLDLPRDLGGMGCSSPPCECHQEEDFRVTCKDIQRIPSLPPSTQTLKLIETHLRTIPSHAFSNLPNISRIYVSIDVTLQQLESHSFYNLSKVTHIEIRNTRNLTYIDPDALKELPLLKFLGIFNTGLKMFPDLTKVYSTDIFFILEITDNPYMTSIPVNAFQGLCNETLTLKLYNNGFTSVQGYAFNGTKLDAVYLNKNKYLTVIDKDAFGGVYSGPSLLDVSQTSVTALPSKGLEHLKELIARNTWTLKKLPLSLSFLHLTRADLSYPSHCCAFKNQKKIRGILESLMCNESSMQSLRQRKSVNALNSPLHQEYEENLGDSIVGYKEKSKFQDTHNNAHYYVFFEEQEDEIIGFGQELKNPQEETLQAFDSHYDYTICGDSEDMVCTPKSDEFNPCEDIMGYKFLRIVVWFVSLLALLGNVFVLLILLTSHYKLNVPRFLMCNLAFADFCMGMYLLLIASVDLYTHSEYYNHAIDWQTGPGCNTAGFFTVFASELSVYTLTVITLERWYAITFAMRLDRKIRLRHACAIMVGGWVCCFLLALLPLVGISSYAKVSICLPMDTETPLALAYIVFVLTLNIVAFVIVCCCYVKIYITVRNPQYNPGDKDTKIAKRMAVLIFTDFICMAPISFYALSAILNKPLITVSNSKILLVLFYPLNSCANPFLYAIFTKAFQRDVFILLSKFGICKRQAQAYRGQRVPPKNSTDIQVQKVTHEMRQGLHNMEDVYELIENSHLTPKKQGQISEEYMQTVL

CCCOC(=O)c1ccc(N)cc1
inactive: Potency [1] | Potency [2] | Potency [3] | outcome [4] | Potency [5] | Potency [6] | Potency [7] | Potency [8] | Potency [9] | Potency [10] | Potency [11] | Potency [12] | Potency [13] | Potency [14] | Potency [15] | outcome [16] | Potency [17]

CNC(=S)NC
inactive: Potency [1] | Potency [2] | Potency [3] | Potency [5] | Potency [6] | Potency [7] | Potency [8] | Potency [13] | Potency [15] | Potency [18] | outcome [16] | Potency [17]
active: Potency [14] 13.7 µM

Oc1ccc(Nc2ccccc2)cc1
active: Potency [2] 30.6 µM
inactive: Potency [1] | Potency [3] | Potency [5] | Potency [7] | Potency [8] | Potency [9] | Potency [10] | Potency [13] | Potency [15] | Potency [18] | outcome [16] | Potency [17]

CCCCCCCCSCCO
inactive: Potency [1] | Potency [2] | Potency [5] | Potency [6] | Potency [7] | Potency [8] | Potency [9] | Potency [13] | Potency [14] | Potency [15] | outcome [16] | Potency [19] | Potency [17]

CC(C)CCCC(=O)O
inactive: Potency [1] | Potency [2] | Potency [3] | Potency [5] | Potency [6] | Potency [7] | Potency [8] | Potency [9] | Potency [10] | Potency [13] | Potency [14] | Potency [15] | Potency [18] | Potency [17]

COCc1c(C(C)C)nc(C(C)C)c(/C=C/[C@@H](O)C[C@@H](O)CC(=O)O)c1-c1ccc(F)cc1
inactive: Potency [1] | Potency [2] | Potency [3] | outcome [4] | Potency [6] | Potency [7] | Potency [8] | Potency [9] | Potency [13] | Potency [15] | Potency [18] | outcome [16] | Potency [17]
active: Potency [14] 298 nM and 1.08 µM

COc1ccc(CCC(=O)c2c(O)cc(O[C@@H]3O[C@H](CO)[C@@H](O)[C@H](O)[C@H]3O[C@@H]3O[C@@H](C)[C@H](O)[C@@H](O)[C@H]3O)cc2O)cc1O
inactive: Potency [1] | Potency [2] | Potency [3] | Potency [5] | Potency [6] | Potency [7] | Potency [8] | Potency [9] | Potency [10] | Potency [11] | Potency [13] | Potency [14] | Potency [15] | Potency [20] | Potency [18] | outcome [16] | Potency [17]

CCCC(=O)O[C@]1(C(=O)COC(=O)CC)CC[C@H]2[C@@H]3CCC4=CC(=O)CC[C@]4(C)[C@H]3[C@@H](O)C[C@@]21C
inactive: viability change, negative = cytotoxic [1] 0.0902% [at 19 µM] | Potency [2] | activity change, negative = inhibition [3] 31.4% [at 19 µM] | PLD induction [4] -3.36% [at 7.66 µM] | activity change, negative = inhibition [5] -0.144% [at 19 µM] | activity change, negative = cytotoxicity [6] -1.94% [at 19 µM] | viability change, negative = cytotoxic [7] 2.28% [at 19 µM] | viability change, negative = cytotoxic [8] -1.17% [at 19 µM] | activity change [9] -1.53% [at 18.9 µM, hits give high values] | activation [11] 6.24% [at 19 µM] | activity change, negative = cytotoxicity [13] 0.279% [at 19 µM] | activity change, negative = cytotoxicity [14] 1.26% [at 19 µM] | activity change, negative = cytotoxicity [20] 2.67% [at 19 µM] | activation [18] 0.91% [at 19 µM] | cAMP activity change [16] 6.72% [at 18.9 µM] | activity change, negative = inhibition [19] -1.62% [at 19 µM] | activity change, negative = cytotoxicity [17] 2.18% [at 19 µM]
active: Potency [15] 0.184 µM
